Compound activity (PubChem)
Pf Dd2 inh: P. falciparum Dd2 growth inhibition. activity change, % at 10 µM. SYBR Green, 72 h; active compounds read low. 94,000 tested, 2.3% active; in the data active = activity change below about -80%; inconclusive = no clear call, values can overlap the other calls
T cruzi growth: inhibitors of T. cruzi proliferation. AID 624255. T. cruzi beta-gal in NIH3T3, GalScreen luminescence, 90 h. 77,000 tested, 5.9% active. inhibition, % at 8.34 µM;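 active = mean inhibition above about 93%, with at least 55% of replicates each passing it, limit read from the data, passing the limit was not always enough; inconclusive = only one of those two conditions holds; inactive = neither condition holds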
C diff HTS: C. difficile growth inhibition; Clostridium difficile clinical isolate growth, OD600, 24 h; active compounds read low; AID 1259249; growth activity, negative = inhibition, % at 16 µg/mL (by protocol); 86,000 tested, 0.25% active;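 active = mean growth activity at or below -80% and every replicate also at or below -80%; inconclusive = mean at or below -80% but some replicate above -80%; inactive = mean growth activity above -80%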;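 also: 0% = DMSO wells and -100% = levofloxacin 16 µg/mL wells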
Numbers without * were called inactive; ? = inconclusive; · = no result shown; ! = not confirmed by another sample. Rows were chosen to be rich in hits. Some 6.8% of all compounds tested hit in one or more screens of this group.

SMILES	Pf Dd2 inh	T cruzi growth	C diff HTS
C/C=C/c1ccccc1[C@@H]1[C@H](C#N)N(c2ncc(CC)s2)[C@H]1CO	-7.6	·	-4.4
COc1ccccc1-c1ccc2c(c1)O[C@H](CN(C)Cc1ccc3c(c1)OCO3)[C@@H](C)CN([C@H](C)CO)S2(=O)=O	-83.7*	·	3.2
CC(C)NC(=O)NCC[C@@H]1CC[C@H](NS(=O)(=O)c2ccccc2)[C@H](CO)O1	8.8	·	-1.9
C[C@H](CO)N1C[C@H](C)[C@@H](CN(C)S(=O)(=O)c2ccc(-c3ccccc3)cc2)OCc2cnnn2CCCC1=O	-10.1	38.9	3.3
C[C@@H]1CN([C@H](C)CO)C(=O)c2c(c3ccccc3n2C)-c2ccccc2CO[C@H]1CN(C)S(=O)(=O)c1ccc(F)cc1	-39.7	63.3	·
O=C(C[C@H]1C=C[C@H](NC(=O)Cc2ccccn2)[C@H](CO)O1)NCCc1ccccc1	-92.4*	·	-4.3
CCCC#Cc1ccc([C@@H]2[C@@H](CO)N3C(=O)CN(S(=O)(=O)c4ccccc4C)C[C@H]23)cc1	-56.7	·	7.7
CN(C)C(=O)C[C@H]1CC[C@@H]2[C@H](COC[C@@H](O)CN2Cc2nccs2)O1	12.2	-94.8	1.6
C[C@H](CO)N1C[C@H](C)[C@H](CN(C)Cc2ccc(Oc3ccccc3)cc2)Oc2ccc(NC(=O)Nc3ccc(C(F)(F)F)cc3)cc2C1=O	-88.3*	68.9	·
Cn1cnc(S(=O)(=O)N2CC[C@@H]3[C@H](CO)Nc4ccc(C#Cc5ccc(F)cc5)cc4[C@@H]32)c1	-10.4	9.2	4.3
COc1ccc(NC(=O)N2CC[C@@H]3[C@@H](CO)N(C)c4ccc(Br)cc4[C@@H]32)cc1	-8.0	29.2	16.4
C[C@H](CO)N1C[C@H](C)[C@@H](CN(C)Cc2cccc(F)c2)Oc2ncc(C#C[C@@H](C)O)cc2C1=O	-2.9	-44.0	-3.9
COc1ccc(CN(C)C[C@H]2Oc3ccc(NC(=O)Cc4cn(C)c5ccccc45)cc3CC(=O)N([C@H](C)CO)C[C@H]2C)cc1	30.7	73.8	-12.6
O=S(=O)(c1ccccc1)N1CCCCN2[C@H](CO)[C@@H](c3ccc(-c4ccccc4)cc3)[C@@H]2C1	4.9	49.5	-8.4
CN1c2ccc(-c3ccccc3)cc2[C@@H]2[C@@H](CCN2C(=O)c2ccncc2)[C@H]1CO	12.7	86.1	-6.8
C[C@@H]1CCCCO[C@@H](CN(C)C(=O)Nc2ccc3c(c2)OCO3)[C@@H](C)CN([C@H](C)CO)C(=O)c2cc(NC(=O)Nc3cccc4ccccc34)ccc2O1	16.2	21.4	-2.7
CC(C)NC(=O)N1[C@@H](CO)[C@@H](c2ccccc2)C12CN(Cc1ccccc1)C2	-50.5	·	-7.5
C[C@@H]1CN([C@H](C)CO)C(=O)c2cc(NC(=O)Nc3ccccc3)ccc2O[C@@H](C)CCCCO[C@@H]1CN(C)Cc1ccccc1	-82.1*	·	·
COc1ccc2c3c(n(C)c2c1)[C@@H](CO)N(C(=O)C1CCC1)CC31CN(C(=O)Nc2cccc(F)c2)C1	-87.2*	·	7.4
C/C=C/c1ccc2c(c1)O[C@@H](CN(C)Cc1ccccn1)[C@@H](C)CN([C@H](C)CO)S2(=O)=O	-1.9	·	-1.9
CCCNC(=O)Nc1ccc2c(c1)OC[C@H](C)N(C(=O)C1CCOCC1)C[C@@H](C)[C@@H](OC)CN(C)C2=O	15.0	24.0	·
COc1ccc(S(=O)(=O)N2CC[C@@H]3[C@H]2c2cc(-c4ccc(C#N)cc4)ccc2N[C@@H]3CO)cc1	-90.9*	89.3	2.9
COc1ccc(CN(C)C[C@@H]2Oc3ccc(NC(=O)C4CCCCC4)cc3C(=O)N([C@@H](C)CO)C[C@H]2C)cc1	-0.7	13.8	2.1
C/C=C/c1ccc2c(c1)O[C@H](CN(C)C(=O)c1ccccc1)[C@@H](C)CN([C@H](C)CO)S2(=O)=O	-22.7	·	1.8
C[C@@H]1CN([C@H](C)CO)C(=O)c2cc(C#Cc3cccc(F)c3)cnc2O[C@@H]1CN(C)C(=O)C1CCCCC1	-87.9*	115.4	·
SMILES	Pf Dd2 inh	T cruzi growth	C diff HTS
O=C(N[C@H]1CC[C@H](CCNS(=O)(=O)Cc2ccccc2)O[C@H]1CO)c1ccccc1F	0.6	-4.6	·
CCNC(=O)Nc1ccc2c(c1)C(=O)N(C)[C@H]1CC[C@H](CC(=O)NC3CCCCC3)O[C@H]1CO2	21.3	24.1	-3.5
CO[C@@H]1CN(C)C(=O)c2ccc(NC(=O)NC3CCCCC3)cc2OC[C@@H](C)N(C(=O)NC2CCCCC2)C[C@H]1C	-10.3	42.1	·
CCCNC(=O)N1CCC2(CC1)CN(C(=O)NC(C)C)[C@H](CO)c1c2c2ccc(OC)cc2n1C	-53.6	·	1.1
CN(C)C(=O)c1cccc(-c2ccccc2[C@@H]2[C@@H](C#N)N(C(=O)C3CCCC3)[C@@H]2CO)c1	-5.1	·	6.5
CCCN1[C@H](C(=O)NCC(F)(F)F)[C@@H](CO)[C@@H]2Cn3c(ccc(-c4ccccc4)c3=O)[C@@H]21	-2.2	15.6	0.8
COc1ccccc1-c1ccc2c(c1)[C@@H]1[C@@H](CCN1C(=O)C1CCCCC1)[C@@H](CO)N2	-85.0*	-23.9	0.0
CCC(=O)N1CC2(CN[C@H](CO)c3c2c2ccc(OC)cc2n3C)C1	23.7	·	·
COc1ccc(S(=O)(=O)N(C)C[C@H]2OCCCC[C@@H](C)Oc3ccc(NC(=O)Nc4ccccc4)cc3C(=O)N([C@H](C)CO)C[C@@H]2C)cc1	-8.9	-53.2	1.4
Cc1ccc(S(=O)(=O)N(C)C[C@H]2Oc3cc(C#Cc4ccncc4)ccc3S(=O)(=O)N([C@@H](C)CO)C[C@@H]2C)cc1	-86.0*	66.6	-0.4
COc1ccc2c3c([nH]c2c1)[C@H](CO)N(Cc1ccccc1F)CC31CN(C(=O)C2CCCC2)C1	-87.0*	·	2.1
CN(C)C(=O)c1cccc(-c2ccc([C@@H]3[C@@H](C#N)N(C(=O)C4CCC4)[C@H]3CO)cc2)c1	14.1	72.9	-2.7
CCNC(=O)C[C@@H]1CC[C@@H]2[C@H](COC[C@H](O)CN2C(=O)Nc2ccc(C(F)(F)F)cc2)O1	-17.7	17.9	-97.0*!
C[C@@H]1CCCCO[C@@H](CN(C)Cc2ccc(Cl)c(Cl)c2)[C@H](C)CN([C@H](C)CO)C(=O)c2cc(NC(=O)Nc3ccc(C(F)(F)F)cc3)ccc2O1	-85.9*	51.1	21.0
C[C@@H]1CCCCO[C@@H](CN(C)C(=O)Nc2ccc(F)cc2)[C@@H](C)CN([C@@H](C)CO)C(=O)c2cc(NC(=O)C3CCCCC3)ccc2O1	-85.8*	71.7	8.1
C[C@@H]1CN([C@H](C)CO)C(=O)c2cc(NS(=O)(=O)c3ccccc3)ccc2O[C@@H](C)CCCCO[C@H]1CN(C)Cc1ccc2c(c1)OCO2	-56.1	·	·
Cc1ccc(S(=O)(=O)N[C@H]2CC[C@@H](CCNC(=O)C3CCCCC3)O[C@@H]2CO)cc1	4.5	26.9	·
COc1cccc(-c2ccc3c(c2)O[C@@H](CN(C)Cc2ccncc2)[C@@H](C)CN([C@@H](C)CO)S3(=O)=O)c1	-64.5	·	0.8
C/C=C/c1ccc2c(c1)O[C@@H](CN(C)C(=O)c1ccccc1)[C@@H](C)CN([C@@H](C)CO)S2(=O)=O	-2.9	·	4.8
